{
  "source": "ChEMBL document CHEMBL3988442",
  "about": "“University of Dundee, Small-Polar-MMV Screening Library” (2021)",
  "note": "The campaign covered roughly 48,000 compounds. About 13,000 (27%) showed an effect of 50% or more. The list shows a part of the results.",
  "data": [
    {"system": "Wolbachia pipientis", "assay": "Anti-Wolbachia Cell-Based Screen", "assay_type": "functional", "parameters": "scale not given: in the data most compounds retested in dose-response had high values", "conditions": "5 µM", "units": {"Percent Effect": "%"}, "values": [
      {"smiles": "O=C(NC1CC1)[C@H]1CC[C@@H]2[C@@H](CCN2Cc2ccsc2)O1", "Percent Effect": -0.273},
      {"smiles": "Clc1cc(NCc2nccs2)nc2[nH]ccc12", "Percent Effect": 109.6},
      {"smiles": "COc1c(CNCc2ccccc2CO)c(C)nn1C", "Percent Effect": -3.857},
      {"smiles": "CN(C)C(=O)c1cccc(CNc2ccc(C#N)cn2)c1", "Percent Effect": 29.09},
      {"smiles": "O=C1CC2(CCCCN2C(=O)c2cccs2)CN1CC1CC1", "note": "(configuration not stated)", "Percent Effect": 78.16},
      {"smiles": "CC(C)n1nc(CN2CCCC2=O)c2c1CN(C(=O)c1ccc[nH]1)C2", "Percent Effect": 104.5},
      {"smiles": "Fc1ccc(-c2ccc(CNC3CCc4ncnn4C3)o2)cc1", "note": "(configuration not stated)", "Percent Effect": -0.7899},
      {"smiles": "O=C(Cc1ccccn1)N1CCc2ncnc(N3CCCC3)c2CC1.O=C(O)C(F)(F)F", "Percent Effect": -1.895},
      {"smiles": "COc1ccc(CN2C[C@H]3CN(Cc4ccncc4)C(=O)[C@H]3C2)cc1.O=C(O)C(F)(F)F.O=C(O)C(F)(F)F", "Percent Effect": -3.011},
      {"smiles": "Cc1cnn(CC2CN(Cc3nc4ccccc4nc3C)CCO2)c1", "note": "(configuration not stated)", "Percent Effect": -8.261},
      {"smiles": "CNC(=O)C1CCN(c2nc3nc[nH]c(=O)c3s2)CC1", "Percent Effect": 82.12},
      {"smiles": "O=C(N[C@H]1CCCC[C@@H]1O)c1cccc(-c2nc3ccccc3[nH]2)c1", "Percent Effect": 102.7},
      {"smiles": "NC(=O)CC1CCN(CC(O)c2ccc(Br)cc2)CC1", "note": "(configuration not stated)", "Percent Effect": 25.42},
      {"smiles": "Cn1cccc1C(=O)N1CC2(CCN(C(=O)c3cccnc3)C2)C1.O=C(O)C(F)(F)F", "Percent Effect": 98.8},
      {"smiles": "O=C(NCCNc1cnccn1)c1scnc1Cl", "Percent Effect": 1.056},
      {"smiles": "CCN1Cc2nccn2CC(COCc2csc(C)n2)C1.O=C(O)C(F)(F)F.O=C(O)C(F)(F)F", "note": "(configuration not stated)", "Percent Effect": 99.32},
      {"smiles": "Cc1nc(C)n(CC2CN(CCCc3ccccc3)CCO2)n1", "note": "(configuration not stated)", "Percent Effect": -18.17},
      {"smiles": "CC(C)c1ccnc(N[C@H]2COC[C@@H]2N2CCCC2)n1", "Percent Effect": 5.714},
      {"smiles": "CCNC(=O)CN1CCN(c2cc(C)nc(-c3ccncc3)n2)CC1", "Percent Effect": 108.7},
      {"smiles": "Cc1ccc(CNC(=O)C2CCN(C(=O)c3ccco3)CC2)n1C", "Percent Effect": 1.7},
      {"smiles": "CC(=O)N1Cc2ccnn2CC(C(=O)NCc2cccnc2)C1.O=C(O)C(F)(F)F", "note": "(configuration not stated)", "Percent Effect": 105.9},
      {"smiles": "CCc1nc2n(n1)CC(NCc1nc3ccccc3o1)CC2", "note": "(configuration not stated)", "Percent Effect": -13.4},
      {"smiles": "Cc1nn(CCO)cc1CN1CCC(N2CCC(O)CC2)CC1", "Percent Effect": -2.078},
      {"smiles": "Cc1ccnc(C2CN(Cc3cnn(-c4ccccc4C(=O)O)c3)C2)n1", "Percent Effect": 148.5},
      {"smiles": "Cc1c2ncn(CC(=O)c3ccccc3)c(=O)c2nn1C", "Percent Effect": 11.22},
      {"smiles": "O=C(O)C1(n2ccc(-c3ccco3)n2)CCN(Cc2ccccn2)CC1", "Percent Effect": 96.1},
      {"smiles": "Cc1nc(C)c(C(=O)N2CCCC2(C)C(=O)NC2CCCC2)s1", "note": "(configuration not stated)", "Percent Effect": 95.95},
      {"smiles": "CC(C)Nc1ncccc1C(=O)NCc1ccnn1C", "Percent Effect": -5.174},
      {"smiles": "COc1ccc(OC)c(NC(=O)NCC(O)c2ccc(F)c(F)c2)c1", "note": "(configuration not stated)", "Percent Effect": 19.22},
      {"smiles": "CCN(C)CC(C)Cn1cnc(-c2ccccc2)c1-c1cncn1CC", "note": "(configuration not stated)", "Percent Effect": 1.36},
      {"smiles": "CCc1ccc(C2CC(=O)Nc3n[nH]cc32)o1", "note": "(configuration not stated)", "Percent Effect": 13.18},
      {"smiles": "O=C(NCC(Cc1cccc(F)c1)N1CCCC1=O)c1ccccc1", "note": "(configuration not stated)", "Percent Effect": -3.129},
      {"smiles": "Cc1ccc(CNC(=O)Cn2ncc3c2c(C)nn3C)cc1", "Percent Effect": 2.775},
      {"smiles": "CCn1c(CN2CCCC2)nnc1C1CCN(Cc2ccc(C)o2)CC1", "Percent Effect": 10.89},
      {"smiles": "Cc1cc(C)n(-c2cncc(N3CCC(C(=O)N(C)C)CC3)n2)n1", "Percent Effect": -4.811},
      {"smiles": "Cc1cccnc1CN(C)C(C(=O)O)c1ccc(C(C)(C)C#N)cc1", "note": "(configuration not stated)", "Percent Effect": -18.01},
      {"smiles": "CCN1c2ccc(-c3cncn3CCCn3ccnc3C)cc2CC1C.Cl", "note": "(configuration not stated)", "Percent Effect": 77.37},
      {"smiles": "CCn1cc(C(=O)Nc2ccc(C)cc2C(=O)OC)cn1", "Percent Effect": -8.405},
      {"smiles": "O=C(c1ccc2[nH]ccc2c1)N1CCn2cnc(COCC3CC3)c2C1", "Percent Effect": -3.31},
      {"smiles": "O=c1nc(SCc2ccncc2)c2c(n1CCO)CCC2", "Percent Effect": 3.515},
      {"smiles": "CC(=O)c1c(F)cccc1N1CCC(Cc2cccnc2)CC1", "Percent Effect": -2.782},
      {"smiles": "O=C(O)c1ccc2c(c1)C1(CCCCC1)CN2C(=O)c1cccc(F)c1", "Percent Effect": -4.529},
      {"smiles": "c1ccc(CN2CCN(Cc3cscn3)CC2)cc1", "Percent Effect": 8.549},
      {"smiles": "Cl.O=C1NCCCCC1NCc1csc(-c2ccccn2)n1", "note": "(configuration not stated)", "Percent Effect": -2.48},
      {"smiles": "Cc1cnn(CC2CN(c3ncnc4ccsc34)CCO2)c1", "note": "(configuration not stated)", "Percent Effect": -19.26},
      {"smiles": "CCN(CC1CCOCC1)C(=O)CCNC(=O)c1ccccc1F", "Percent Effect": -3.146},
      {"smiles": "CSc1ncccc1C(=O)NCCC(O)c1ccco1", "note": "(configuration not stated)", "Percent Effect": -7.347},
      {"smiles": "Cc1noc([C@@H]2C[C@H]3OCC[C@H]3N(S(C)(=O)=O)C2)n1", "Percent Effect": 0.371},
      {"smiles": "Cc1cc2c(cc1C)C(NC1CC1)CCCO2", "note": "(configuration not stated)", "Percent Effect": -4.167},
      {"smiles": "CCNC(=O)[C@@H]1CCCN1C1(C(=O)NC)CCCCC1.Cl", "Percent Effect": 1.197},
      {"smiles": "Cc1csc(NC(=O)C2(C)CCCO2)n1", "note": "(configuration not stated)", "Percent Effect": -5.614},
      {"smiles": "c1cc(CN2CCOC[C@H]2c2nc(-c3ccncc3)c[nH]2)ccn1", "Percent Effect": -7.2},
      {"smiles": "COC(=O)C1CN(Cc2cc(F)ccc2Br)CCO1", "note": "(configuration not stated)", "Percent Effect": -7.364},
      {"smiles": "O=C(O)C(F)(F)F.O=S(=O)(C1CC1)N1CCC2(CN(c3ccccn3)C2)C1", "Percent Effect": 2.12},
      {"smiles": "COc1ccc(CN[C@@H]2CO[C@H](CNC(=O)N3CCOCC3)[C@H]2O)cc1", "Percent Effect": 3.527},
      {"smiles": "Cc1cncc(C(=O)NCC2COCc3c(C)nnn3C2)c1", "note": "(configuration not stated)", "Percent Effect": -1.908},
      {"smiles": "O=C(NCc1cc2n(n1)CCCNC2)C1(c2ccccc2)CCCCC1", "Percent Effect": 0.555},
      {"smiles": "CC(O)CN1CCC(CN(C)Cc2ccc(C#N)cc2F)CC1", "note": "(configuration not stated)", "Percent Effect": -14.31},
      {"smiles": "O=C1OCCN1CCS(=O)(=O)c1cccc(Cl)c1", "Percent Effect": -8.046},
      {"smiles": "COC(=O)NCc1ccc(NC(=O)CC2=CCCCC2)cc1", "Percent Effect": -4.854},
      {"smiles": "CN(C)c1nc(N2CCCC2)nc2c1CCN(C(=O)c1ccoc1)CC2", "Percent Effect": -4.722},
      {"smiles": "Cc1cc(C(=O)NC(C)CC(=O)c2cccs2)n(C)n1", "note": "(configuration not stated)", "Percent Effect": 104.4},
      {"smiles": "CN(C(=O)Cn1nc(-c2ccc(F)cc2)oc1=O)C1CCS(=O)(=O)C1", "note": "(configuration not stated)", "Percent Effect": -25.19},
      {"smiles": "Cc1occc1C(=O)N1CC[C@H]2C[C@@H](c3nnc(C4CC4)o3)O[C@@H]2C1", "Percent Effect": 109},
      {"smiles": "Cc1ccnc(OC[C@@]23CCO[C@@H]2CCN(c2ncc(F)cn2)C3)n1.O=C(O)C(F)(F)F", "Percent Effect": -3.381},
      {"smiles": "CS(=O)(=O)c1ccc(OCCNCc2cccc(O)c2)cc1", "Percent Effect": -6.003},
      {"smiles": "CC(C)Oc1cccc(C(O)CNC(=O)CCc2ccncc2)c1", "note": "(configuration not stated)", "Percent Effect": -6.251}
    ]}
  ]
}
